CRFR2-BP ag – agonists of CRF-BP/CRF-R2 complex, primary screen, cell-based, HEK293, calcium dye fluorescence, uHTS | calcium dye fluorescence (FLIPR); percent of saturating CRF peptide response | activation, % at 13.2 µM | 350,000 tested, 0.46% active;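 active = activation of at least 50%, plus an integration ratio under a set limit after plate pattern correction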
CRFBP-R2 block – antagonists of CRF-BP/CRF-R2 complex, primary screen, cell-based, HEK293, calcium dye fluorescence, uHTS; 350,000 tested, 0.59% active; CRF-induced calcium fluorescence; AID 588475, 2011; inhibition, % at 11.8 µM;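 active = inhibition of the ligand-induced calcium signal above about 50% at the single tested concentration, limit read from the data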
RTF Ca sens inh – cardiac RTF calcium sensitivity inhibitors, primary screen, biochemical, IANBD-TnC fluorescence, EC70 calcium | Troponin I, cardiac muscle (Homo sapiens) + Troponin T, cardiac muscle (Homo sapiens) + … | IANBD-labeled cardiac RTF, Ca2+ fluorescence | inhibition, % at 7.15 µM | 340,000 tested, 0.12% active | AID 493244, 2011;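 active = inhibition above the mean inhibition of all tested compounds plus 3 SD, cut at about 17% in these data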;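 also: assay run at fixed EC70 calcium of 1.6 mM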
ANO1 block – TMEM16A chloride channel inhibitors, primary screen, cell-based, HTS; Anoctamin-1 (Mus musculus), Q8BHY3; HEK293 TMEM16A/YFP iodide influx fluorescence, ionomycin; normalized B-score (activity score, 25-100; higher = stronger inhibition) at 10 µM; 310,000 tested, 1.2% active; AID 588511, 2011;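 active = ratio plate-corrected score three or more library SD toward inhibition, starting fluorescence score within five deviations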;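 also: score derived from kinetic fluorescence span divided by baseline fluorescence per well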
TMEM16A act – TMEM16A chloride channel activators or potentiators, primary screen, cell-based, HTS | HEK293 TMEM16A/YFP-H148Q/I152L, iodide quench fluorescence; active compounds read low | B-score at 10 µM | 340,000 tested, 0.3% active;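 active = fluorescence-ratio B-score plate-corrected deviation score at least 3 library SD below zero, with starting fluorescence score within 5 deviations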;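 also: channel opened by trigger with iodide after compound preincubation; score built on the fluorescence ratio of max minus min over baseline; more negative score means more quench and so TMEM16A activation or potentiation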
RTF Ca sens act – cardiac RTF calcium sensitivity activators, primary screen, biochemical, IANBD-TnC fluorescence, EC20 calcium | IANBD-labeled TnC RTF fluorescence at EC20 calcium; 0% EC20 calcium, 100% full calcium | activation, % at 7.2 µM | 340,000 tested, 0.24% active;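 active = activation above the mean over all tested compounds plus 3 SD, cut at about 30% in these data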;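 also: rise in fluorescence read as greater calcium sensitivity of cardiac thin filaments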
Hits are given with their value; – = inactive; · = no result shown. Rows were chosen to be rich in hits. Some 2.4% of all compounds tested hit in one or more screens of this group.

SMILES	CRFR2-BP ag	CRFBP-R2 block	RTF Ca sens inh	ANO1 block	TMEM16A act	RTF Ca sens act
Cc1cccc(-n2c(O)c(/C=C/C=Nc3ccccc3)c(=O)[nH]c2=O)c1	56	–	–	–	–	77
Cc1ccc(-c2cc(-c3ccc(C)cc3)[n+](-c3ccccc3)c(-c3ccc(C)cc3)c2)cc1	60	–	–	100	–	–
COC(=O)C1=C(c2ccc(C(C)=O)cc2)C[C@@H]2CC[C@H]1N2C(=O)N1CCC(O)CC1	–	–	–	·	–	–
Cc1cccc(C)c1NC(=O)c1cccn(Cc2ccc3c(c2)OC(F)(F)O3)c1=O	–	–	–	25	–	–
Cc1cccc(N2C(=O)/C(=C/c3ccc(N4CCN(C)CC4)o3)C(=O)NC2=S)c1C	51	–	–	–	–	89
CN(C)c1ccc(-[n+]2c(-c3ccccc3)cc(-c3ccccc3)cc2-c2ccccc2)cc1	–	–	·	·	–	·
O=C(COc1ccc(S(=O)(=O)N2CCOCC2)cc1)N1CCN(Cc2ccc3c(c2)OCO3)CC1	–	–	–	–	–	–
c1ccc(-c2cc(-c3ccccc3)[n+](-c3ccccc3)c(-c3ccccc3)c2)cc1	–	–	–	25	–	–
CCCCCn1c(=O)c(C(=O)NCc2ccncc2)c(O)c2ccccc21	–	–	–	25	–	–
Nc1ccccc1Cl	–	–	–	·	–	–
CCC1([N+](=O)[O-])COP(N)(=O)OC1 (stereo not drawn)	–	–	–	·	–	–
Nc1cccc2c1Cc1cc([N+](=O)[O-])ccc1-2	62	–	–	·	–	–
NC(Cc1ccc(O)cc1)C(=O)NN=Cc1ccc(N(CCCl)CCCl)cc1 (stereo not drawn)	–	60	–	·	–	–
CN1C(=O)C(=Cc2ccc(N3CCCCCC3)o2)C(=O)N(C)C1=S	99	–	–	–	–	58
Cc1ccc(Sc2ccc(C=C3C(=O)N(C)C(=O)N(C)C3=O)o2)cc1	–	–	–	–	–	–
N=C1c2ccccc2CN1c1cccc([N+](=O)[O-])c1	–	–	–	–	–	–
N[C@@H](Cc1ccc(N(CCCl)CCCl)cc1)C(=O)O	–	–	–	–	–	–
Cn1c(O)c(/C=C/C=Nc2ccccc2)c(=O)n(C)c1=S	55	–	–	–	–	–
O=C1NC(=O)C2(CCCC2)C(=O)N1	–	–	–	·	–	–
CCCCn1c(=O)c(C(=O)NCc2ccc(Cl)cc2)c(O)c2ccccc21	–	–	–	–	–	–
CCCN(CC#CCOc1ccc(OC)cc1)CCC	–	–	–	–	-16	–
COc1cc(/C=N/NP(=S)(c2ccccc2)c2ccccc2)ccc1O	–	–	–	–	–	–
COc1ccc(CN2C(=O)NC(=O)/C(=C/c3ccoc3)C2=O)cc1	–	51	–	–	–	–
CN1CN(c2ccccc2)C2(CCN(CCCSc3ccccc3NC(=O)/C=C/c3ccccc3)CC2)C1=O	95	–	–	·	–	–
Oc1cc(Cl)c(Cl)c(Cl)c1	–	55	–	·	–	–
SMILES	CRFR2-BP ag	CRFBP-R2 block	RTF Ca sens inh	ANO1 block	TMEM16A act	RTF Ca sens act
CN1C(=O)C(=Cc2ccc(-c3cccc(Cl)c3)o2)C(=O)N(C)C1=O	·	·	·	–	·	·
S=P(NCCNP(=S)(N1CC1)N1CC1)(N1CC1)N1CC1	–	–	–	·	–	–
COc1ccc(CN2C(=O)NC(=O)/C(=C/c3cc(OC)c(OC)c(OC)c3)C2=O)cc1	–	–	–	–	–	–
CCCCNS(=O)(=O)c1ccc(OCC(=O)N2CCN(Cc3ccc4c(c3)OCO4)CC2)cc1	–	–	–	–	-4.7	–
CC(=O)O[C@H]1CC[C@@]2(C)C(=CC(=O)C3C2CC[C@@]2(C)C3C[C@H](OC(C)=O)[C@@H]2OC(C)=O)C1 (stereo partly drawn)	–	–	–	·	–	–
CCCCCc1nc2c(c(=O)c3ccccc3n2C)c(=O)n1C1CCCCCC1	219	–	–	–	-11	–
Oc1ccc(/C=N/NP(=S)(c2ccccc2)c2ccccc2)cc1	–	52	–	–	–	–
COc1cc(CNCCc2c[nH]c3ccccc23)cc(OC)c1	–	–	–	–	–	–
C=C(C)[C@@]12OC3(c4ccccc4)O[C@@H]1C1[C@@H]4O[C@]4(CO)[C@@H](O)[C@]4(O)C(=O)C(C)=C[C@H]4[C@@]1(O3)[C@H](C)[C@H]2OC(=O)/C=C/C=C/c1ccccc1 (stereo partly drawn)	–	111	–	–	–	–
CC(C)(C)C1(CCO)C(=O)NC(=S)NC1=O	–	–	–	·	–	–
O=C(Cn1ncc2c3ccccc3n(Cc3ccccc3F)c2c1=O)N1CCC2(CC1)OCCO2	–	–	–	–	-21	–
C[C@]12C[C@H](O)[C@@H](O)CC1=CCC1C2CC[C@@]2(C)C1CC[C@@H]2O (stereo partly drawn)	–	–	–	·	–	–
CCOc1ccc(-c2c(C)n(-c3ccc(OCC)cc3)c3[n+]2CCCCC3)cc1	–	–	–	25	–	–
Cn1cc(C(=O)OCC(=O)NC2CCCCC2)c2ccccc21	–	–	–	·	–	–
CNS(=O)(=O)c1ccc(N=Cc2c(O)n(-c3cccc(C)c3)c(=O)[nH]c2=O)cc1	–	–	–	–	–	–
Cc1ccc(-c2cc(-c3ccccc3)cc(-c3ccccc3)[n+]2-c2ccccc2)cc1	66	–	–	100	–	–
O=C1NC(=S)SC1=Cc1ccc(N(CCCl)CCCl)cc1	88	–	–	·	–	94
C[C@H](CO)N1C[C@H](C)[C@@H](CN(C)C(=O)Oc2ccccc2)OCc2cnnn2CCCC1=O	–	–	·	·	·	·
CCc1ccccc1N1C(=O)/C(=C/c2ccc(N3CCN(C)CC3)o2)C(=O)NC1=S	55	–	–	–	–	65
CN1C(=O)C(=Cc2ccc(N3CCOCC3)o2)C(=O)N(C)C1=O	–	–	–	–	–	72
COC(=O)C1=C(c2ccc(C(C)=O)cc2)C[C@@H]2CC[C@H]1N2C(=O)NC1Cc2ccccc2C1	–	–	–	·	–	–
CC(=O)OCC12CC(OC(=O)CC(C)C)C(C)=CC1OC1C(O)C(OC(C)=O)C2(C)C12CO2 (stereo not drawn)	–	–	–	·	–	–
Cc1ccc(CN2CCC3CCC(C3)C2)c(O)c1 (stereo not drawn)	–	–	–	·	–	–
